HT1080NT lethal = qHTS for induction of synthetic lethality in tumor cells producing 2HG: qHTS for the HT-1080-NT fibrosarcoma cell line. 360,000 compounds, 1.6% hits. AID 686970, 2013. Potency, µM (titrated, usually from 46.1 µM), without a hit: at the highest dose activity, negative = less viability, most hits filed as cytotoxic. HT-1080-NT fibrosarcoma viability, CellTiter-Glo ATP luminescence, 48 h;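 note: NT is the 2HG producing partner of a matched IDH1 knockdown line; potency is the fitted concentration of half-maximal effect; 0% = DMSO-treated cells and -100% = media-only wells without cells; nearly all actives have a fitted effect of over 55% in size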
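A 48-hour cytotoxicity screen used HT-1080-NT cells plated 2 hours before compound delivery. ATP-based CellTiter-Glo luminescence measured viability, normalized to DMSO and no-cell controls.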
TDP1 cell noCPT = qHTS for Inhibitors of human tyrosyl-DNA phosphodiesterase 1 (TDP1): qHTS in cells in absence of CPT. DT40 Tdp1-/- hTDP1 cells, no CPT, ATP luminescence, 48 h. Potency, µM (titrated, usually from 46.2 µM), for inactives: top-dose activity change, negative = growth inhibition, most hits filed as inhibitors. 420,000 compounds, 15% hits. AID 686978, 2013; note: potency is the fitted concentration of half-maximal effect; nearly all actives have a fitted effect of over 55% in size
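Camptothecin absent (DMSO only). Human TDP1-complemented DT40 knockout cells, 400 cells/well, 37 °C for minimum 48 hr; ATP measured via CellTiter-Glo, 30 min dark incubation, luminescence.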
DT40 TDP1 CPT = qHTS for Inhibitors of human tyrosyl-DNA phosphodiesterase 1 (TDP1): qHTS in cells in presence of CPT; AID 686979, 2013; 420,000 compounds, 12% hits; chicken DT40 Tdp1-/-;hTDP1 cells + 20 nM CPT, ATP luminescence, 48 h; Potency, µM (top dose mostly 46.2 µM), for inactives: at the top dose activity change, negative = growth inhibition, most hits filed as inhibitors; note: potency is the fitted concentration of half-maximal effect; nearly all actives have a fitted effect of over 55% in size
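Chicken DT40 Tdp1-/- cells stably complemented with human TDP1 were seeded at 400 cells/well in medium containing 20 nM camptothecin, exposed to pin-transferred compounds, and grown at 37 °C for at least 48 hr. Viability was read as ATP luminescence.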
IL1B secr inh = qHTS for Inhibitors of Inflammasome Signaling: IL-1-beta AlphaLISA Primary Screen | activity change, % at 57.5 µM | 360,000 compounds, 4.7% hits | AID 743279, 2014 | THP-1 LPS/ATP IL-1B secretion, AlphaLISA, 16 h; stronger effect = lower value; in the data active = activity change below about -50%; inconclusive = mostly about -30% to -49%
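Secreted IL-1B measured by AlphaLISA bead assay after 16 h compound exposure of THP-1 cells; compounds (final up to 57.5 uM) added 1 h before LPS (250 ng/mL) and ATP (1.25 mM) stimulation; lower signal means less secretion.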
HT1080 IDH1KD tx = qHTS for induction of synthetic lethality in tumor cells producing 2HG: qHTS for the HT-1080-IDH1KD cell line; HT-1080 IDH1 knockdown viability, ATP luminescence, 48 h; Potency, µM (top dose mostly 46.1 µM), inactives show top-dose activity, negative = toxicity, hits mostly cytotoxic; 360,000 compounds, 2% hits;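 note: potency is the fitted concentration of half-maximal effect; 0% = DMSO wells and -100% = cell-free medium wells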
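Viability of IDH1-knockdown HT-1080 fibrosarcoma cells was assessed by CellTiter-Glo after 48 h at 37 °C with titrated compound; concentration-effect curves were classified by fit quality and response size.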
uPA surface inh = qHTS for Inhibitors of Cell Surface uPA Generation | cell surface uPA generation assay, qHTS | Potency, µM (highest dose often 38.3 µM), inactives show top-dose activity change, negative = inhibition, usual class: inhibitors | 330,000 compounds, 0.31% hits; active = well fitted inhibition curve with a large enough effect; inconclusive = small, poorly fitted or top-dose-only effect; inactive = no such curve, though single readings can be large or run the other way; tested in mouse RAW 264.7 cells; note: potency is the fitted concentration of half-maximal effect; nearly all actives have a fitted effect of over 55% in size
Starred values were filed as active, the others as inactive; ? = inconclusive; . = not tested or not shown; [ ] = dose if it differs, or a comment. Sampled rows, rich in hits. Any-hit rate of the full collection: about 19%. Unless noted, calls come from the whole dose curve; as a rule, active = well fitted curve in the direction sought with a large enough effect; inconclusive = small, poorly fitted or top-dose-only effect, or another doubt; inactive = no such curve, though single readings can be large; an effect the other way counts as inactive or inconclusive. Unless noted, % is set by controls: 0 for no effect and ±100 for the full control effect.

SMILES	HT1080NT lethal	TDP1 cell noCPT	DT40 TDP1 CPT	IL1B secr inh	HT1080 IDH1KD tx	uPA surface inh
CCOc1ccc(-c2cc3c(=O)n(Cc4nc(-c5ccccc5OCC)oc4C)ccn3n2)cc1Cl	.	-1.1%	-5.7%	.	.	.
COc1ccccc1NC(=O)C1=C(C)Nc2nc(SCc3ccccc3Cl)nn2C1c1ccncc1 (configuration not stated)	.	-4.3%	-1.2%	.	.	.
Cc1sc2nc(COC(=O)c3ccc(Cl)c(N)c3)[nH]c(=O)c2c1C	11.3%	7.31µM*	16.4µM*	0.0	8.9%	12.2%
CN(Cc1ccccc1)C(=O)c1csc([C@@H]2C[C@H](O)[C@@H](CO)O2)n1	14.4%	-0.7%	-8.0%	11.9	-8.5%	.
COc1ccc(C(C(=O)NCC2CCCO2)N(Cc2ccccc2)C(=O)CNC(=O)c2ccco2)cc1OC (configuration not stated)	-1.8%	-13.9%	-0.4%	117.5	-1.3%	-4.2%
CCOC(=O)N(C)C[C@@H]1OCc2ccccc2-c2c(n(C)c3ccccc23)C(=O)N([C@H](C)CO)C[C@H]1C	-3.7%	?	?	-2.9	10.6%	.
CCCn1c(=N)n(CC(=O)C(C)(C)C)c2ccccc21	-13.4%	?	?	-6.9	-16.3%	2.3%
Cn1nnnc1SCC(=O)NC(=O)c1cccc([N+](=O)[O-])c1	7.3%	5.2%	11.0%	35.5	15.0%	-1.5%
CCc1cc(C(=O)Nc2cc(S(=O)(=O)N(CC)CC)ccc2N2CCOCC2)sc1C	-2.3%	?	20.6µM*	-13.6	-13.0%	-25.1%
O=C1/C(=C\c2cccc(O)c2)SC(=S)N1Cc1ccccc1	4.0%	?	?	-18.4	4.8%	-13.7%
COc1ccc(NC(=O)c2cc(C3CCCCN3C(=O)CCCc3ccccc3)on2)c(C)c1 (configuration not stated)	5.9%	-90.4%	0.731µM*	1.7	6.8%	.
O=C(C=C=Nc1ccccc1)C(=O)N=C=Cc1ccccc1	6.51µM*	4.61µM*	1.84µM*	-101.3*	3.66µM*	-3.1%
c1ccc2[nH]c(-c3ccncc3)nc2c1	0.6%	-10.5%	-0.4%	-23.4	-1.2%	-0.6%
Cc1ccc(CSCc2ccc(C(=O)NCCC(C)C)o2)cc1	-22.2%	?	-23.7%	-66.1*	-4.6%	4.4%
O=C(NCc1ccccc1F)c1ccc(CSc2nc3cccnc3n2Cc2ccccc2)cc1	.	-8.4%	-1.6%	.	.	.
CC(=O)N/N=C/C1=CCC2CC1C2(C)C (configuration not stated)	-1.1%	11.7%	0.0%	1.6	-2.6%	8.1%
CN(C)CCCNc1nc2cc(-c3ccc(C(=O)N4CCN(C)CC4)cc3)sc2c(=O)n1C	-21.2%	?	-1.3%	10.8	3.6%	.
Cc1cc(F)cc(-c2cc(C(=O)NCc3ccco3)[nH]n2)c1	2.5%	-9.2%	7.6%	?	0.1%	.
C/C(=N\NC(=S)NCc1ccccc1)c1cccs1	12.7%	?	-12.3%	19.0	2.8%	1.8%
Cc1ccc(/C=N\NC(=O)COc2ccc(C)cc2[N+](=O)[O-])cc1	-0.1%	?	?	-20.7	19.9%	2.1%
CCCCNC(=O)N1CCCC(C(=O)c2cc(C)c(OC)c(C)c2)C1 (configuration not stated)	-17.4%	16.4µM*	?	-13.8	-5.4%	2.3%
O=c1c2ccccc2sn1-c1cc(S(=O)(=O)N2CCOCC2)ccc1N1CCCCC1	.	5.62µM*	2.51µM*	.	.	.
COc1cccc(OC)c1CN1CCCC(C(=O)c2ccccc2SC)C1 (configuration not stated)	-15.9%	20.6µM*	16.4µM*	?	-23.0%	-9.9%
CCC(CO)Oc1cc(NCc2cccc(C(F)(F)F)c2)c2ncn(C(C)C)c2c1 (configuration not stated)	8.7%	?	16.4µM*	0.1	-2.1%	-17.8%
CCOc1ccccc1NS(=O)(=O)c1cnc(N)nc1	.	-17.9%	2.6%	.	.	.
SMILES	HT1080NT lethal	TDP1 cell noCPT	DT40 TDP1 CPT	IL1B secr inh	HT1080 IDH1KD tx	uPA surface inh
CC(=O)c1cc(Cl)ccc1OCC(=O)NC1CCCC1	0.3%	?	?	10.1	-8.8%	-2.2%
CC(C)(C)CC(C)(C)NC(=O)CSCC(=O)Nc1ccc2ccccc2c1	15.8µM*	?	18.4µM*	-94.3*	-0.8%[9.24 µM]	6.3%
CCCC(=O)Nc1ccc(NC(=S)NC(=O)c2ccccc2[N+](=O)[O-])cc1	?	29.1µM*	?	3.8	?	-11.5%
COc1ccccc1OCC(=O)NNC(=S)NC(=O)c1ccco1	-27.2%	18.4µM*	?	4.1	-29.5%	-3.7%
Cc1cc(NC(=O)CS(=O)c2cn(Cc3cccc(Cl)c3)c3ccccc23)no1 (configuration not stated)	-19.3%	16.4µM*	20.6µM*	17.3	?	.
Cc1cccc(-c2nn3c(=O)cc(CN4CCN(C(=O)/C=C/c5ccccc5)CC4)nc3s2)c1	.	?	-2.2%	.	.	.
Cc1cc(C)cc(N(C(=O)c2sc(C)nc2C)C(C(=O)NC(C)(C)C)c2ccncc2)c1 (configuration not stated)	7.3%	-14.1%	-17.0%	32.1	29.3%	4.1%
COc1ccc(OC)c(CNC(=O)Cn2nc(C)c3nn(-c4ccc(Cl)cc4)c(C)c3c2=O)c1	.	18.4µM*	23.1µM*	.	.	.
CCOC(=O)c1c(NC(=O)CSc2nc3cc(Cl)ccc3c(=O)n2Cc2ccco2)sc(C(=O)N(C)C)c1C	?	?	?	-58.5*	?	5.7%
Cc1cccc(CN2CCCC(C(=O)N3CCCCC3)C2)c1 (configuration not stated)	-0.2%	?	-27.7%	16.7	-7.7%	2.6%
CCS(=O)c1ccccc1C(=O)OC(C)C(=O)Nc1ccc(S(=O)(=O)N2CCCC2)cc1 (configuration not stated)	6.8%	?	13µM*	5.1	0.4%	-2.2%
COc1cc(OC)cc(C(=O)N/N=C/c2ccc(OC)c(COc3ccc(F)cc3)c2)c1	?	2.91µM*	2.31µM*	32.4	5.17µM*	-11.2%
